Read-out in experiment [1]: Interleukin-8 (IL8), CXCL8 (gene 3576)
In words: BSK_CASM3C_IL8: BioMAP Diversity Plus: CASM3C Assay for Interleukin-8 (IL8) Biomarker Activity (AID 2283042).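 Further: IL-8 protein level quantified by ELISA.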 The following applies: primary human coronary artery smooth muscle cells; actives raise or lower the signal.

Read-out in experiment [2]: Human Leukocyte Antigen - DR isotype (HLADR), HLA-DRA (gene 3122)
Nature of the experiment: BSK_CASM3C_HLADR: BioMAP Diversity Plus: CASM3C Assay for Human Leukocyte Antigen - DR isotype (HLADR) Biomarker Activity (AID 2283043).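 Further: cell-surface HLA-DR protein level quantified by ELISA.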 The following applies: primary human coronary artery smooth muscle cells; actives raise or lower the signal.

Read-out in experiment [3]: Macrophage colony-stimulating factor (MCSF), CSF1 (gene 1435)
In words: BSK_CASM3C_MCSF: BioMAP Diversity Plus: CASM3C Assay for Macrophage colony-stimulating factor (MCSF) Biomarker Activity (AID 2283044).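 Further: M-CSF protein amount quantified by ELISA after 24 h exposure.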 The following applies: primary human coronary artery smooth muscle cells; actives raise or lower the signal.

Read-out in experiment [4]: Low-density lipoprotein receptor (LDLR), LDLR (gene 3949)
In words: BSK_CASM3C_LDLR: BioMAP Diversity Plus: CASM3C Assay for Low-density lipoprotein receptor (LDLR) Biomarker Activity (AID 2283045).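 Further: LDLR protein level on the cell surface quantified by ELISA.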 The following applies: primary human coronary artery smooth muscle cells; actives raise or lower the signal.

Read-out in experiment [5]: Monocyte Chemoattractant Protein-1 (MCP1), CCL2 (gene 6347)
In words: BSK_CASM3C_MCP1: BioMAP Diversity Plus: CASM3C Assay for Monocyte Chemoattractant Protein-1 (MCP1) Biomarker Activity (AID 2283046).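 Further: MCP-1 level quantified by ELISA 24 h after dosing.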 The following applies: primary human coronary artery smooth muscle cells; actives raise or lower the signal.

Experiment [6] in a line: BSK_CASM3C_Proliferation: Cell Proliferation Assessment in the BioMAP Diversity Plus: CASM3C Assay (AID 2283047).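 Further: sulforhodamine B total protein stain as relative cell number at 560 nm; sub-confluent cells exposed 48 h before staining; fitted both ways against DMSO so gain or loss of cell number.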 The following applies: primary human coronary artery smooth muscle cells.
Read-out in experiment [7]: Monokine induced gamma interferon (MIG), CXCL9 (gene 4283)
Nature of the experiment: BSK_CASM3C_MIG: BioMAP Diversity Plus: CASM3C Assay for Monokine induced gamma interferon (MIG) Biomarker Activity (AID 2283048).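 Further: MIG protein level measured by ELISA.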 The following applies: primary human coronary artery smooth muscle cells; actives raise or lower the signal.

Read-out in experiment [8]: serum amyloid A (SAA), SAA1 (gene 6288)
In words: BSK_CASM3C_SAA: BioMAP Diversity Plus: CASM3C Assay for serum amyloid A (SAA) Biomarker Activity (AID 2283049).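 Further: SAA protein level quantified by ELISA.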 The following applies: primary human coronary artery smooth muscle cells; actives raise or lower the signal.

Experiment [9] is described as follows: BSK_CASM3C_SRB: Viability Assessment in the BioMAP Diversity Plus: CASM3C Assay (AID 2283050).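 Further: total protein by SRB staining as cytotoxicity measure in parallel cultures; cells exposed to compound for 24 h.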 The following applies: primary human coronary artery smooth muscle cells.
Read-out in experiment [10]: Thrombomodulin, THBD (gene 7056)
Nature of the experiment: BSK_CASM3C_Thrombomodulin: BioMAP Diversity Plus: CASM3C Assay for Thrombomodulin Biomarker Activity (AID 2283051).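 Further: thrombomodulin protein level measured by ELISA 24 h after dosing.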 The following applies: primary human coronary artery smooth muscle cells; actives raise or lower the signal.

Read-out in experiment [11]: Tissue Factor, F3 (gene 2152)
Nature of the experiment: BSK_CASM3C_TissueFactor: BioMAP Diversity Plus: CASM3C Assay for Tissue Factor Biomarker Activity (AID 2283052).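 Further: cell surface tissue factor protein level read by ELISA.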 The following applies: primary human coronary artery smooth muscle cells; actives raise or lower the signal.

Read-out in experiment [12]: Urokinase-type plasminogen activator receptor (uPAR), PLAUR (gene 5329)
Nature of the experiment: BSK_CASM3C_uPAR: BioMAP Diversity Plus: CASM3C Assay for Urokinase-type plasminogen activator receptor (uPAR) Biomarker Activity (AID 2283054).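 Further: cell-surface uPAR protein level quantified by ELISA.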 The following applies: primary human coronary artery smooth muscle cells; actives raise or lower the signal.

Read-out in experiment [13]: Vascular cell adhesion molecule 1 (VCAM1), VCAM1 (gene 7412)
In words: BSK_CASM3C_VCAM1: BioMAP Diversity Plus: CASM3C Assay for Vascular cell adhesion molecule 1 (VCAM1) Biomarker Activity (AID 2283055).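 Further: VCAM-1 protein level quantified by ELISA on the cells.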 The following applies: primary human coronary artery smooth muscle cells; actives raise or lower the signal.

Read-out in experiment [14]: Collagen III, COL3A1 (gene 1281)
In words: BSK_hDFCGF_CollagenIII: BioMAP Diversity Plus: hDFCGF Assay for Collagen III Biomarker Activity (AID 2283056). The following applies: primary human foreskin fibroblasts; actives raise or lower the signal. A digest of the protocol: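 ELISA readout of Collagen III in human dermal (foreskin) fibroblasts, taken 24 h post-treatment. Gain or loss relative to DMSO vehicle fitted in both directions.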

Read-out in experiment [15]: Epidermal growth factor receptor (EGFR), EGFR (gene 1956)
In words: BSK_hDFCGF_EGFR: BioMAP Diversity Plus: hDFCGF Assay for Epidermal growth factor receptor (EGFR) Biomarker Activity (AID 2283057). The following applies: primary human foreskin fibroblasts; actives raise or lower the signal. A digest of the protocol: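 Dosing human primary skin fibroblasts, then measuring surface EGFR by ELISA at 24 h, gives the endpoint; gains and losses relative to DMSO were fitted in both directions.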

Read-out in experiment [16]: Interleukin-8 (IL8), CXCL8 (gene 3576)
In words: BSK_hDFCGF_IL8: BioMAP Diversity Plus: hDFCGF Assay for Interleukin-8 (IL8) Biomarker Activity (AID 2283058). The following applies: primary human foreskin fibroblasts; actives raise or lower the signal. A digest of the protocol:
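IL-8 levels read by ELISA at 24 hours after dosing human skin fibroblast cultures. Parallel SRB staining assessed overt cytotoxicity, and gain or loss of signal was fitted against DMSO control.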

Read-out in experiment [17]: Macrophage colony-stimulating factor (MCSF), CSF1 (gene 1435)
In words: BSK_hDFCGF_MCSF: BioMAP Diversity Plus: hDFCGF Assay for Macrophage colony-stimulating factor (MCSF) Biomarker Activity (AID 2283060). The following applies: primary human foreskin fibroblasts; actives raise or lower the signal. The essentials: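 M-CSF levels read by ELISA at 24 h post-dosing in human skin fibroblasts. Parallel cultures stained with SRB assessed cytotoxicity at the same time point; response fitted in both directions against the DMSO baseline.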

Experiment [18] in a line: BSK_hDFCGF_SRB: Viability Assessment in the BioMAP Diversity Plus: hDFCGF Assay (AID 2283061).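 Further: cells exposed to compound for 24 h before the read.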 The following applies: primary human foreskin fibroblasts. The essentials: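 Viability was read as total protein: after 10% TCA fixation, wells were stained with 0.1% sulforhodamine B and read at 560 nm. Primary human foreskin fibroblasts were dosed for 24 h, with bidirectional fitting versus DMSO.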

The nature of experiment [19]: BSK_hDFCGF_Proliferation: Cell Proliferation Assessment in the BioMAP Diversity Plus: hDFCGF Assay (AID 2283059).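 Further: curves fitted for both rise and fall of signal versus DMSO baseline.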 The following applies: primary human foreskin fibroblasts. A digest of the protocol:
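Sub-confluent human foreskin fibroblast cultures receive test chemical […]. Relative cell number is quantified by sulforhodamine B staining (0.1%, after 10% TCA fixation) at 560 nm, with bidirectional fitting referenced to DMSO.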

The source made the active and inactive calls. How the source made its calls: active means hit-call score of the fitted dose curve at least 0.9, where 1 is the maximum; inactive means score below 0.9.

One may read the AC50 as the concentration giving half of the maximal activity seen.

Regarding `CN(C[C@@H](CC[N+]12CCC(C3CCCCC3)(CC1)CC2)c1ccc(Cl)c(Cl)c1)C(=O)c1cc(C(F)(F)F)cc(C(F)(F)F)c1`, the half-maximal activity concentration (AC50) in [1] was 24.7 µM (active); in [2] it was 12.7 µM (active); in experiment [3], 14.9 µM (active); in [4], 14.3 µM (active); in experiment [5], 15.6 µM (active); in experiment [6], 9.26 µM (active). Besides, the half-maximal activity concentration (AC50) in experiment [7] was 31.1 µM (active); in experiment [8], 18 µM (active); in [9], 14.7 µM (active); in experiment [11], 20 µM (active); in experiment [12], 13 µM (active); in experiment [13], 14.3 µM (active). Besides, the AC50 was 7.21 µM (active) in [14]; 5.37 µM (active) in experiment [15]; 9.76 µM (active) in [16]; 7.28 µM (active) in [17]; 5.86 µM (active) in experiment [18]. Moreover, the outcome in experiment [10] was inactive.
As to `O=C(O)c1ccccc1C(=O)OCc1ccccc1`, the result in experiment [1], in experiment [2], in experiment [3], in experiment [4], in [5] and in experiment [6] was inactive. Besides, the result in [7], in [8], in [9], in [10], in [11] and in experiment [12] was inactive. For the same compound, the outcome in [13], in experiment [14], in experiment [15], in experiment [19], in [17] and in [18] was inactive.
As to `CC(C)(O)c1ccc(CNC(=O)c2cccnc2Oc2ccc3nonc3c2)cc1`, the outcome in experiment [1], in experiment [2], in [3], in experiment [4], in [5] and in experiment [6] was inactive. Also, the outcome in experiment [7], in experiment [9], in [10], in experiment [11], in experiment [12] and in [13] was inactive. Further, the result in experiment [14], in experiment [15] and in experiment [18] was inactive. Further, the AC50 in experiment [8] is 27.5 µM (active).
As for `O=C1O[C@H]([C@@H](O)CO)C(O)=C1O`, the outcome in experiment [1], in [2], in [3], in [4], in experiment [5] and in experiment [6] was inactive. The outcome in [7], in experiment [8], in experiment [9], in experiment [10], in [11] and in experiment [12] was inactive. In addition, the outcome in [13], in experiment [14], in experiment [15], in [16] and in experiment [18] was inactive.
Regarding `CCCC(=O)OCCC(C)C`, the result in [1], in experiment [2], in experiment [3], in [4], in experiment [5] and in experiment [6] was inactive. Further, the outcome in experiment [7], in [8], in experiment [9], in experiment [10], in [11] and in experiment [12] was inactive. The outcome in [13], in experiment [14], in experiment [15] and in experiment [18] was inactive.
With `CCCCCCCCOC(=O)c1cc(O)c(O)c(O)c1`, the AC50 in experiment [1] was 31.7 µM (active); in experiment [2] it was 31.9 µM (active); in experiment [3], 20 µM (active); in [4], 29.2 µM (active); in experiment [5] it was 27.8 µM (active); in experiment [6], 16.1 µM (active). In addition, the half-maximal activity concentration (AC50) in [7] is 31 µM (active); in [8] it was 20 µM (active); in experiment [9], 31.3 µM (active); in experiment [10], 0.282 µM (active); in experiment [12] it was 34.2 µM (active); in experiment [13], 28.2 µM (active). The AC50 in [14] was 14 µM (active); in experiment [19], 4.32 µM (active); in experiment [17], 27.8 µM (active); in experiment [18] it was 18.5 µM (active). Also, the outcome in experiment [11] and in experiment [15] was inactive.
On to `O=CCCCC=O`, for which the outcome in [1], in [3], in experiment [4], in experiment [5], in experiment [7] and in experiment [8] was inactive. Besides, the outcome in experiment [9], in experiment [11], in experiment [12] and in experiment [15] was inactive. For the same compound, the concentration at half-maximal activity (AC50) in [2] was 30.2 µM (active); in experiment [6], 23.5 µM (active); in [10], 31.9 µM (active); in experiment [13], 22.4 µM (active); in [14], 33.6 µM (active); in experiment [16] it was 36.9 µM (active). Moreover, the concentration at half-maximal activity (AC50) in [17] is 30.6 µM (active); in experiment [18], 33.4 µM (active).
